Consider 39 molecules from PubChem BioAssay (NCATS).

Inconclusive results are not listed. Where a call stands in place of a potency, no number is given. Active and inactive are the calls of the source. The call rests on the fitted dose curve; in most records, active means well fitted inhibition curve with a large enough effect; inconclusive means small, poorly fitted or top-dose-only effect; inactive means flat fitted curve, though single readings scatter.
Potency means the concentration at half of the fitted maximal effect.

The test system of the first assay is DIV17. The experiment in a line: qHTS profiling for inhibitors of Plasmodium falciparum proliferation (AID 504749). Further: nearly all actives have a fitted effect of over 60% in size. To be noted: P. falciparum in erythrocytes, SYBR Green DNA, 72 h; series mostly up to 28.7 µM. In outline:
(§1)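 P. falciparum-infected erythrocytes (0.3% parasitemia, 2.5% hematocrit final) were exposed to compounds for 72 h at 37 C in 5% CO2, then lysed with SYBR Green buffer overnight at room temperature; parasite DNA fluorescence was normalized to artemisinin and DMSO controls.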
Take `S=C=Nc1ccc(N=C=S)cc1`: the Potency entry is “inactive”.
Take `N=C(N)n1cccn1`: the Potency entry is “inactive”.
For `Cc1cccc(C)c1NC(=O)NC1=CCCN1C`, the Potency result was “inactive”.
In the case of `Cc1cc(-c2ccc(N=Nc3ccc4c(S(=O)(=O)O)cc(S(=O)(=O)O)c(N)c4c3O)c(C)c2)ccc1N=Nc1ccc2c(S(=O)(=O)O)cc(S(=O)(=O)O)c(N)c2c1O`, the Potency entry is “inactive”.
On the same count and under the same terms, for `O=P(O)(O)O` the value was “inactive”; for `CN(CCO)CC(O)Cn1cnc2c1c(=O)n(C)c(=O)n2C` (stereo not drawn) (tested in a mixture with another compound), “inactive”.
On to `O=C(O)Cc1cc(I)c(Oc2ccc(O)c(I)c2)c(I)c1`, for which the Potency result was “inactive”.
On to `COC1=C(OC)C(=O)C(C/C=C(\C)CC/C=C(\C)CC/C=C(\C)CC/C=C(\C)CC/C=C(\C)CC/C=C(\C)CC/C=C(\C)CC/C=C(\C)CC/C=C(\C)CCC=C(C)C)=C(C)C1=O`, for which the Potency entry was “inactive”.
For the molecule `CN=C1C=CC(=C(c2ccc(N(C)C)cc2)c2ccc(N(C)C)cc2)C=C1`, the Potency was 1.51 µM (active).
Still for that read-out and setting: with `CCOc1ccc(S(=O)(=O)O)c2cccnc12` the entry was “inactive”; with `FC(F)(F)COCC(F)(F)F`, “inactive”.
The same measure, in the same setting: for `O=C(O)[C@H]1C(=CCO)O[C@H]2CC(=O)N12` the value was “inactive”; for `CC1CC(O)CC(C)(C)C1` (stereo not drawn), “inactive”.
Same read-out and setting: for `Cc1ncc(C[n+]2csc(CCOP(=O)(O)O)c2C)c(N)n1` the value was “inactive”; for `CCCCO`, “inactive”; for `CCOC(=S)SSC(=S)OCC`, “inactive”.
For the molecule `N[C@H](CC(=O)O)C(=O)O`, the Potency entry was “inactive”.
Take `CCC(C(=O)NC(N)=O)c1ccccc1` (stereo not drawn): the Potency entry was “inactive”.
The same measure, in the same setting: with `CCN(CC)CCOC(=O)c1cccnc1` the entry was “inactive”.
Take `NC(=S)NS(=O)(=O)c1ccc(N)cc1`: the Potency result is “inactive”.
With `COc1cc2c(cc1OC)[C@@H](Cc1cc(OC)c(OC)c(OC)c1)[N+](C)(CCCOC(=O)CC/C=C/CCC(=O)OCCC[N+]1(C)CCc3cc(OC)c(OC)cc3[C@H]1Cc1cc(OC)c(OC)c(OC)c1)CC2` (stereo partly drawn), the Potency result was “inactive”.
The same measure, in the same setting: for `Cc1ncc(COP(=O)(O)O)c(CN)c1O` the value was “inactive”; for `C[C@H](N)C(=O)N[C@@H](C)P(=O)(O)O`, “inactive”; for `CO[C@H]1C[C@@H]2CC[C@@H](C)[C@@](O)(O2)C(=O)C(=O)N2CCCC[C@H]2C(=O)O[C@H]([C@H](C)C[C@@H]2CC[C@@H](OC(=O)C(C)(CO)CO)[C@H](OC)C2)CC(=O)[C@H](C)/C=C(\C)[C@@H](O)[C@@H](OC)C(=O)[C@H](C)C[C@H](C)/C=C/C=C/C=C/1C`, “inactive”.
Same read-out and setting: with `CC1=C(/C=C/C(C)=C/C=C/C(C)=C/C(=O)Oc2c(C)c(C)c3c(c2C)CC[C@@](C)(CCC[C@H](C)CCC[C@H](C)CCCC(C)C)O3)C(C)(C)CCC1` the entry was “inactive”.
Consider `CCCCCCCCCCCCCC(=O)OCC(COP(=O)([O-])OCC[N+](C)(C)C)OC(=O)CCCCCCCCCCCCC` (stereo not drawn), for which the Potency entry is “inactive”.
Regarding `CC(C)c1ncc([N+](=O)[O-])n1C`, the Potency result was “inactive”.
With `NC(=O)[C@@H]1CCCN1C(=O)[C@H](Cc1cnc[nH]1)NC(=O)[C@@H]1CCC(=O)N1`, the Potency result was “inactive”.
`Cc1ccccn1`: the Potency result is “inactive”.
Consider `Nc1nccs1`, for which the Potency entry was “inactive”.
On the same count and under the same terms, with `O=C(NCCNCC(O)COc1ccc(O)cc1)N1CCOCC1` (stereo not drawn) the entry was “inactive”; with `CC(C)CCC[C@@H](C)[C@H]1CC[C@H]2[C@@H]3CC=C4C[C@@H](O)CC[C@]4(C)[C@H]3CC[C@]12C`, “inactive”.
Regarding `CS(=O)(=O)OCC(O)C(O)COS(C)(=O)=O` (stereo not drawn), the Potency result is “inactive”.
`NCC[C@H](O)C(=O)N[C@@H]1C[C@H](N)[C@@H](O[C@H]2O[C@H](CN)CC[C@H]2N)[C@H](O)[C@H]1O[C@H]1O[C@H](CO)[C@@H](O)[C@H](N)[C@H]1O`: the Potency entry is “inactive”.
Still for that read-out and setting: with `OCC(O)CO` the entry was “inactive”; with `CCOc1ccc(NC(=S)Nc2ccc(OCC)cc2)cc1`, “inactive”.
On the same count and under the same terms, with `CCOC(=O)c1cc(-c2ccccc2)nc2ccc(C)cc12` the entry was “inactive”; with `OCl`, “inactive”; with `CCc1ncnc2cc(OC)c(OC)cc12`, “inactive”.

In a further assay the test system is DIV30. Described as above. The following applies: P. falciparum in erythrocytes, SYBR Green DNA, 72 h; series mostly up to 28.7 µM. The gist of the method: as §1
Take `S=C=Nc1ccc(N=C=S)cc1`: the Potency result is “inactive”.
Regarding `N=C(N)n1cccn1`, the Potency result was “inactive”.
Same read-out and setting: with `Cc1cccc(C)c1NC(=O)NC1=CCCN1C` the entry was “inactive”; with `Cc1cc(-c2ccc(N=Nc3ccc4c(S(=O)(=O)O)cc(S(=O)(=O)O)c(N)c4c3O)c(C)c2)ccc1N=Nc1ccc2c(S(=O)(=O)O)cc(S(=O)(=O)O)c(N)c2c1O`, “inactive”; with `O=P(O)(O)O`, “inactive”.
Turning to `CN(CCO)CC(O)Cn1cnc2c1c(=O)n(C)c(=O)n2C` (stereo not drawn) (tested in a mixture with another compound), the Potency entry is “inactive”.
Consider `O=C(O)Cc1cc(I)c(Oc2ccc(O)c(I)c2)c(I)c1`, for which the Potency entry is “inactive”.
For the molecule `COC1=C(OC)C(=O)C(C/C=C(\C)CC/C=C(\C)CC/C=C(\C)CC/C=C(\C)CC/C=C(\C)CC/C=C(\C)CC/C=C(\C)CC/C=C(\C)CC/C=C(\C)CCC=C(C)C)=C(C)C1=O`, the Potency result is “inactive”.
The same measure, in the same setting: for `CN=C1C=CC(=C(c2ccc(N(C)C)cc2)c2ccc(N(C)C)cc2)C=C1` the value was 1.69 µM (active).
`CCOc1ccc(S(=O)(=O)O)c2cccnc12`: the Potency result was “inactive”.
Still for that read-out and setting: for `FC(F)(F)COCC(F)(F)F` the value was “inactive”.
On the same count and under the same terms, with `O=C(O)[C@H]1C(=CCO)O[C@H]2CC(=O)N12` the entry was “inactive”; with `CC1CC(O)CC(C)(C)C1` (stereo not drawn), “inactive”; with `Cc1ncc(C[n+]2csc(CCOP(=O)(O)O)c2C)c(N)n1`, “inactive”.
Regarding `CCCCO`, the Potency entry is “inactive”.
For `CCOC(=S)SSC(=S)OCC`, the Potency result was “inactive”.
The same measure, in the same setting: for `N[C@H](CC(=O)O)C(=O)O` the value was “inactive”; for `CCC(C(=O)NC(N)=O)c1ccccc1` (stereo not drawn), “inactive”; for `CCN(CC)CCOC(=O)c1cccnc1`, “inactive”.
On the same count and under the same terms, with `NC(=S)NS(=O)(=O)c1ccc(N)cc1` the entry was “inactive”.
For the molecule `COc1cc2c(cc1OC)[C@@H](Cc1cc(OC)c(OC)c(OC)c1)[N+](C)(CCCOC(=O)CC/C=C/CCC(=O)OCCC[N+]1(C)CCc3cc(OC)c(OC)cc3[C@H]1Cc1cc(OC)c(OC)c(OC)c1)CC2` (stereo partly drawn), the Potency entry was “inactive”.
The same measure, in the same setting: with `Cc1ncc(COP(=O)(O)O)c(CN)c1O` the entry was “inactive”.
The same measure, in the same setting: with `C[C@H](N)C(=O)N[C@@H](C)P(=O)(O)O` the entry was “inactive”; with `CO[C@H]1C[C@@H]2CC[C@@H](C)[C@@](O)(O2)C(=O)C(=O)N2CCCC[C@H]2C(=O)O[C@H]([C@H](C)C[C@@H]2CC[C@@H](OC(=O)C(C)(CO)CO)[C@H](OC)C2)CC(=O)[C@H](C)/C=C(\C)[C@@H](O)[C@@H](OC)C(=O)[C@H](C)C[C@H](C)/C=C/C=C/C=C/1C`, “inactive”; with `CC1=C(/C=C/C(C)=C/C=C/C(C)=C/C(=O)Oc2c(C)c(C)c3c(c2C)CC[C@@](C)(CCC[C@H](C)CCC[C@H](C)CCCC(C)C)O3)C(C)(C)CCC1`, “inactive”.
The same measure, in the same setting: with `CCCCCCCCCCCCCC(=O)OCC(COP(=O)([O-])OCC[N+](C)(C)C)OC(=O)CCCCCCCCCCCCC` (stereo not drawn) the entry was “inactive”; with `CC(C)c1ncc([N+](=O)[O-])n1C`, “inactive”; with `NC(=O)[C@@H]1CCCN1C(=O)[C@H](Cc1cnc[nH]1)NC(=O)[C@@H]1CCC(=O)N1`, “inactive”.
On to `Cc1ccccn1`, for which the Potency entry was “inactive”.
Same read-out and setting: for `Nc1nccs1` the value was “inactive”.
Take `O=C(NCCNCC(O)COc1ccc(O)cc1)N1CCOCC1` (stereo not drawn): the Potency entry is “inactive”.
With `CC(C)CCC[C@@H](C)[C@H]1CC[C@H]2[C@@H]3CC=C4C[C@@H](O)CC[C@]4(C)[C@H]3CC[C@]12C`, the Potency result was “inactive”.
Regarding `CS(=O)(=O)OCC(O)C(O)COS(C)(=O)=O` (stereo not drawn), the Potency entry was “inactive”.
The same measure, in the same setting: with `NCC[C@H](O)C(=O)N[C@@H]1C[C@H](N)[C@@H](O[C@H]2O[C@H](CN)CC[C@H]2N)[C@H](O)[C@H]1O[C@H]1O[C@H](CO)[C@@H](O)[C@H](N)[C@H]1O` the entry was “inactive”.
Same read-out and setting: for `OCC(O)CO` the value was “inactive”; for `CCOc1ccc(NC(=S)Nc2ccc(OCC)cc2)cc1`, “inactive”; for `CCOC(=O)c1cc(-c2ccccc2)nc2ccc(C)cc12`, “inactive”.
As for `OCl`, the Potency result is “inactive”.
On the same count and under the same terms, with `CCc1ncnc2cc(OC)c(OC)cc12` the entry was “inactive”.
